Test results: PubChem BioAssay (NCATS)
Results filed as inconclusive are left out. The source made the active and inactive calls. Calls follow the shape of the dose curve; as a rule, active = well fitted curve in the direction sought with a large enough effect; inconclusive = small, poorly fitted or top-dose-only effect, or another doubt; inactive = no such curve, though single readings can be large; an effect the other way counts as inactive or inconclusive.

Experiments:
[1] = Cellular Toxicity (caspase-3) N2a (AID 665);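 also: compound exposure lasted 16 h at 37 °C before readout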
In short: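 Mouse N2a neuroblastoma cells (1500/well) were treated with compounds for 16 h at 37 °C, then caspase-3/7 activity was read by Caspase-Glo luminescence after 1 h at room temperature. Data were normalized to DMSO and 10 uM staurosporine; AC50 from Hill fits.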

[2] = Cellular Toxicity (caspase-3) Renal Proximal Tubule (AID 667);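 also: cells exposed to compound for 16 hours at 37 °C before detection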
In short: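 Luminescent caspase 3/7 signal from peptide-aminoluciferin cleavage measures apoptosis in freshly isolated rat kidney proximal tubule cells after 16 h compound exposure. Concentration-response data are normalized to DMSO and 10 uM staurosporine, and AC50 values come from Hill equation fits.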

[3] = molecular target: Cytochrome P450 3A4 (Homo sapiens) (UniProt P08684); test: qHTS Assay for Inhibitors and Substrates of Cytochrome P450 3A4 (AID 884); also: series mostly up to about 57 µM; nearly all actives have a fitted effect of over 50% in size
Sequence of Cytochrome P450 3A4 (Homo sapiens) (P08684 whole entry, looked up): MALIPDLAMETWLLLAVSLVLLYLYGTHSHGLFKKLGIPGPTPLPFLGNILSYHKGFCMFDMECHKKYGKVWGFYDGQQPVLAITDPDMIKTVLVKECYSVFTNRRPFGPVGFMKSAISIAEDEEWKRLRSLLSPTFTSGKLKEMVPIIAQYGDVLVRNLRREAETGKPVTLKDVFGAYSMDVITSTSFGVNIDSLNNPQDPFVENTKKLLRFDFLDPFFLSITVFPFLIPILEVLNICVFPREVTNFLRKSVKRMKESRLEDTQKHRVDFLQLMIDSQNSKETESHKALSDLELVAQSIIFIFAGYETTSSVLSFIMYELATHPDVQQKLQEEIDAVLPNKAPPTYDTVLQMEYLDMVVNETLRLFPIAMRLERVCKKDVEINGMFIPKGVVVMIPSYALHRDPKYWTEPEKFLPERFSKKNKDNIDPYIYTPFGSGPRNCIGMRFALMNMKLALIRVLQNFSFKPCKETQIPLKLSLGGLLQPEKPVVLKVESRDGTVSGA
In short: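 20 nM human CYP3A4 with 25 uM Luciferin-PPXE (at KM) in 200 mM KPO4, preincubated 10 min with compound; NADPH regeneration started a 60 min RT reaction. Luciferin detected by luminescence, normalized to 57 uM ketoconazole as full inhibition.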

[4] = Cell Viability - LYMP2-001 (AID 921); also: series mostly up to about 92 µM; nearly all actives have a fitted effect of over 70% in size
In short: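 CellTiter-Glo luminescence (intracellular ATP) after 24 hr compound exposure at 37 C, 2500 lymphoblastoid cells/well in complete medium. AC50 fitted with standard Hill equation; tetraoctylammonium bromide positive control.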

[5] = MultiTox-Fluor Cytotoxicity Assay - LYMP1-001 - Dead Cells (AID 946)
In short: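 LYMP1-001 lymphoblastoid cells (2500/well) treated 16 h at 37 C. Dead-cell protease cleavage of bis-AAF-R110 read at Ex/Em 485/520. Normalized to DMSO and 15 uM tetraoctylammonium bromide; AC50 from Hill fits.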

[6] = MultiTox-Fluor Cytotoxicity Assay - LYMP1-001 - Live Cells (AID 947)
[7] = Cell Viability - LYMP1-002 - Assay at 16 hr (AID 948)
In short: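 LYMP1-002 human lymphoblastoid cells, 2500/well; 5 hr 37 C; cpd 16 hr 37 C; CellTiter-Glo 30 min RT; luminescence (ATP). Concentration-response, Hill-fit AC50. Pos ctrl tetraoctylammonium bromide.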

[8] = MultiTox-Fluor Cytotoxicity Assay - LYMP1-002 - Live Cells (AID 955)
In short: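 Human lymphoblastoid LYMP1-002 cells, 2500/well in complete medium, rested 5 hr at 37 C, then exposed to compounds for 16 hr at 37 C. Live-cell protease cleavage of GF-AFC read by fluorescence (Ex/Em 405/510) after 60 min at room temperature; AC50 from Hill fits.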

[9] = MultiTox-Fluor Cytotoxicity Assay - LYMP1-003 - Dead Cells (AID 961); also: nearly all actives have a fitted effect of over 70% in size
In short: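 LYMP1-003 human lymphoblastoid cells (2500/well) exposed to compound 16 h at 37 C in complete medium; dead-cell protease read with bis-AAF-R110 fluorescence (Ex/Em 485/520) after 60 min at room temperature. Normalized to DMSO and 15 uM tetraoctylammonium bromide; AC50 from Hill fit.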

[10] = MultiTox-Fluor Cytotoxicity Assay - LYMP1-003 - Live Cells (AID 962);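 also: cytotoxic hits lower the live-cell protease signal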
In short: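 LYMP1-003 human lymphoblastoid cells (2500/well) in complete medium were preincubated 5 hr at 37 C, then exposed to compounds for 16 hr at 37 C. Live-cell protease cleavage of GF-AFC read by fluorescence (Ex/Em 405/510); AC50 from Hill fits.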

[11] = Cell Viability - LYMP1-003 - Assay at 24 hr (AID 963)
In short: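 Human lymphoblastoid LYMP1-003 cells (2500/well) were rested 5 hr at 37 C, then exposed to compounds in complete medium for 24 hr at 37 C. Cellular ATP was quantified by CellTiter-Glo luminescence, and AC50 values came from Hill fits of concentration-response data.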

[12] = Cell Viability - LYMP1-003 - Assay at 40 hr (AID 964); also: series mostly up to about 92 µM; nearly all actives have a fitted effect of over 60% in size
In short: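 Human lymphoblastoid LYMP1-003 cells, 2500/well in complete medium, rested 5 hr at 37 C, then exposed to compounds for 40 hr at 37 C. Viability read as intracellular ATP by CellTiter-Glo luminescence; AC50 from Hill fits of concentration-response data.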

[13] = Cell Viability - LYMP2-003 (AID 965);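 also: cells exposed to compounds for 24 h before reading; nearly all actives have a fitted effect of over 50% in size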
In short: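 CellTiter-Glo luminescence (cellular ATP) after 24 h compound exposure at 37 C in complete medium; 2500 cells/well, 5 h settling beforehand. Concentration-response fitted to standard Hill equation for AC50. Tetraoctylammonium bromide served as positive control.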

[14] = Cell Viability - LYMP2-005 (AID 967); also: series mostly up to about 92 µM
In short: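 Steps: seed 2500 LYMP2-005 cells/well, incubate 5 h at 37 C, add compound, incubate 24 h at 37 C, add CellTiter-Glo, wait 30 min at RT, read luminescence. Concentration-response data fitted to Hill equation for AC50.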

[15] = Cell Viability - LYMP2-009 (AID 968); also: series mostly up to about 92 µM; nearly all actives have a fitted effect of over 55% in size
[16] = Cell Viability - LYMP2-011 (AID 969); also: nearly all actives have a fitted effect of over 60% in size
In short: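 Human lymphoblastoid cells (2500/well) were plated in complete medium, preincubated 5 hr at 37 C, then exposed to compounds for 24 hr at 37 C. Intracellular ATP was read by CellTiter-Glo luminescence, and AC50 came from Hill-equation concentration-response fits.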

[17] = Cell Viability - LYMP2-013 (AID 970); also: series mostly up to about 92 µM; nearly all actives have a fitted effect of over 55% in size
In short: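 Human lymphoblastoid cells, 2500/well, were preincubated 5 hr at 37 C, then treated with compounds for 24 hr at 37 C in complete medium. Intracellular ATP was read by CellTiter-Glo luminescence; AC50 from Hill-equation fits of concentration-response data.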

[18] = Cell Viability - LYMP2-015 (AID 971); also: nearly all actives have a fitted effect of over 55% in size
In short: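 Human lymphoblastoid cells (2500/well) in complete medium were preincubated 5 hr at 37 C, then compound-treated 24 hr at 37 C. Intracellular ATP was read by CellTiter-Glo luminescence after 30 min at room temperature; AC50 came from Hill-equation concentration-response fits.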

[19] = Cell Viability - LYMP2-017 (AID 972); also: series mostly up to about 92 µM; nearly all actives have a fitted effect of over 55% in size
In short: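 Human lymphoblastoid cells (2500/well) were seeded in complete medium, held 5 hr at 37 C, then exposed to compounds for 24 hr at 37 C. Intracellular ATP was read by CellTiter-Glo luminescence after 30 min at room temperature, with AC50 values from Hill-equation fits.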

[20] = Cell Viability - LYMP2-019 (AID 973); also: nearly all actives have a fitted effect of over 55% in size
In short: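 Human lymphoblastoid cells were seeded at 2500 cells/well, preincubated 5 hr at 37 C, then exposed to compounds for 24 hr at 37 C in complete medium. Intracellular ATP was measured by CellTiter-Glo luminescence; AC50 from Hill fits.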

[21] = Cell Viability - LYMP2-021 (AID 974)
In short: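 Human lymphoblastoid cells (2500/well) were preincubated 5 hr at 37 C, then exposed to compounds for 24 hr at 37 C in complete medium. Intracellular ATP was read by CellTiter-Glo luminescence; AC50 came from Hill-equation fits of concentration-response data.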

[22] = Cell Viability - LYMP2-023 (AID 975)
In short: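 Human lymphoblastoid cells (2500/well) were preincubated 5 hr at 37 C, then exposed to compounds for 24 hr at 37 C in complete medium. Cellular ATP was read by CellTiter-Glo luminescence, and AC50 came from Hill-equation fits.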

[23] = Cell Viability - LYMP2-025 (AID 976); also: series mostly up to about 92 µM
In short: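 Human lymphoblastoid LYMP2-025 cells (2500/well) were pre-incubated 5 hr at 37 C, then treated with compounds for 24 hr at 37 C in complete medium. Viability was read as intracellular ATP by CellTiter-Glo luminescence; AC50 from Hill fits.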

Measured: Potency

COC(=O)c1ccccc1C(=O)OC
inactive: all assays above
